Data published in PubChem BioAssay (NCATS).
“And” between values parts separate entries of the source, which are not always exact repeats. Identical values can stand only once. Records with an inconclusive call do not appear. Where a call stands in place of a potency, no number is given. The source made the active and inactive calls. Unless noted, the call rests on the fitted dose curve; in most records, active means well fitted curve in the direction sought with a large enough effect; inconclusive means small, poorly fitted or top-dose-only effect, or another doubt; inactive means no such curve, though single readings can be large; an effect the other way counts as inactive or inconclusive.

Columns and labels:
[1] = target: Glucagon-like peptide 1 receptor (Homo sapiens) (UniProt P43220); assay: qHTS of GLP-1 Receptor Agonists: LOPAC Validation (AID 624148);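 further: higher luminescence signal means agonism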
Procedure, shortened: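 HEK293 cells stably co-expressing a cAMP-responsive luciferase reporter and a hypersensitive GLP-1R were plated 12 h at 37 °C and exposed to compounds for 4-6 hr at 37 °C, 5% CO2. Luminescence was read 12 min after adding detection reagent.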

[2] = qHTS of Nrf2 Activators: LOPAC Validation (AID 624149)
Procedure, shortened: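 Following overnight seeding in 5% FBS OPTI-MEM, AREc32_Fluc cells receive compounds for a 24 hr incubation at 37 deg C with 5% CO2. Steady-Glo is added, and after 30 min at RT luminescence is recorded.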

[3] = HTS Assay for Allosteric Antagonists of the Human D2 Dopamine Receptor: Hit Validation in HTRF (AID 624455);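 further: stable D1 dopamine receptor cell line scored for blocking the D1 response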
Procedure, shortened: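 Validation of hits used D1 receptor stably expressed in cells with HTRF detection of response inhibition; origin screen measured calcium flux following EC80 dopamine in a force-coupled, inducible Hek293 Trex D2 cell line.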

[4] = qHTS assay for small molecule agonists of the antioxidant response element (ARE) signaling pathway (AID 651741; active means well fitted activation curve with a large enough effect in the signal ratio; the % refers to the signal ratio; further: potency means the concentration at half of the fitted maximal effect)
Procedure, shortened: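 Beta-lactamase reporter expression driven by the antioxidant response element in HepG2 cells was detected by fluorescence with LiveBLAzer B/G FRET substrate (2 h, room temperature) following 16 h compound treatment at 37 C.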

[5] = qHTS assay for small molecule activators of the p53 signaling pathway (AID 651743; active means well fitted activation curve with a large enough effect in the signal ratio, not every such curve was filed as active; the % refers to the signal ratio; further: potency means the concentration at half of the fitted maximal effect); conditions: HCT-116 p53RE-bla, beta-lactamase FRET ratio, 16 h; activation: stronger effect = higher value
Procedure, shortened: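 Here HCT-116 cells with an integrated p53-responsive beta-lactamase gene were incubated with compounds (16 hours, 37 C) after a 5-hour plating period; beta-lactamase activity was detected as fluorescence intensity via B/G FRET substrate.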

[6] = qHTS Assay for Identification of Small Molecule Agonists for NFkB Signaling Pathway. (AID 624478);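 further: compounds tested together with TNF alpha at its EC50 of 10 pM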
Procedure, shortened: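 Assay medium contained 0.5% FBS and 10 mM HEPES pH 7.3. Compounds were added together with TNF alpha (10 pM final), incubated 5 h at 37 C, and the beta-lactamase signal was measured fluorometrically.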

[7] = qHTS Assay for Identification of Small Molecule Antagonists for NFkB Signaling Pathway. (AID 624479; calls by dose curve;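 further: pathway stimulated with TNF alpha; potency means the concentration at half of the fitted maximal effect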); conditions: NFkB pathway reporter cell assay, antagonist mode
[8] = Cell Proliferation Assay against the TMD8 Cell Line (AID 651645); conditions: TMD8 DLBCL cell line proliferation/viability; at 46.1 µM (top of the series);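 further: cells exposed to compound for 48 h before reading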
Procedure, shortened: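 Cell viability of the ABC DLBCL line TMD8 is measured by CellTiter-Glo luminescence following a 48-hour incubation with compound. Percent activity uses DMSO as 100% and 9.2 uM bortezomib (final) as 0%.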

[9] = Cell Proliferation Assay against the HBL1 Cell Line (AID 651646); conditions: HBL1 DLBCL cells; at 46.1 µM (top of the series);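 further: cells exposed to compound for 48 h before reading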
Procedure, shortened: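 After a 48 h incubation of 500 HBL1 cells/well in phenol red-free RPMI plus 5% FBS, relative luciferase units from CellTiter-Glo gave percent activity against DMSO and 9.2 uM bortezomib (final) controls.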

[10] = Cell Proliferation Assay against the TMD8 Cell Line (Caspase readout at 16 hrs) (AID 651712); conditions: TMD8 lymphoma cells, caspase activation luminescence; further: potency means the concentration at half of the fitted maximal effect
Procedure, shortened: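 16 h, 37 °C, TMD8 (500 cells/well), RPMI/5% FBS no phenol red; Caspase-Glo 3/7, 15 min RT, luminescence; %act: DMSO 0, bortezomib 9.2 uM final 100.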

Sequence of Glucagon-like peptide 1 receptor (Homo sapiens) (P43220 whole entry, looked up): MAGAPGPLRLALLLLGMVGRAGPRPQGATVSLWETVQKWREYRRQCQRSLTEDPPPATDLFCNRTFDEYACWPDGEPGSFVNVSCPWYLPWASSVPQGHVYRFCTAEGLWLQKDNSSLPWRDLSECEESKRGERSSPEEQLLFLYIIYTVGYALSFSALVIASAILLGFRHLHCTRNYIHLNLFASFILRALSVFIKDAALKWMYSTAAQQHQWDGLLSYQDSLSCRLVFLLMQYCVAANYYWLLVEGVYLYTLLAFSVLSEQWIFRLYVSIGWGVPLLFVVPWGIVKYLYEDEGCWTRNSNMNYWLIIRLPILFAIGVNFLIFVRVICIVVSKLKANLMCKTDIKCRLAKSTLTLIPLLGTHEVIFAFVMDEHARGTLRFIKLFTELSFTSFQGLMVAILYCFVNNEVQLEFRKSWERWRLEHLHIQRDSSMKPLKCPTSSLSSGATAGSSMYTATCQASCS

Which results are given for `CN(C)CCN(Cc1cccs1)c1ccccn1`?
outcome [1]: inactive; outcome [2]: inactive; Potency [3]: inactive

For `C[C@]12CCC(=O)C=C1CC[C@@H]1[C@@H]2CC[C@@]2(C)[C@H]1CC[C@]2(O)C(=O)CO`, which outcome [1] is on record?
The outcome was “inactive”.

And the outcome [2]?
Its outcome is “inactive”.

And the Potency [3]?
The Potency was “inactive”.

Which outcome [1] does the source give for `CCN(Cc1ccncc1)C(=O)C(CO)c1ccccc1` (centres undefined) here?
Its outcome is “inactive”.

What about the outcome [2] of the same compound?
Its outcome is “inactive”.

What about the Potency [3] of the same compound?
The Potency was “inactive”.

For `CN(C)CCCN1c2ccccc2Sc2ccc(C(F)(F)F)cc21`, which outcome [1] is on record?
The outcome was “inactive”.

And the outcome [2]?
The outcome was “inactive”.

What about the Potency [3] of the same compound?
Its Potency is “inactive”.

For `CCCN(CCC)C(=O)C(CCC(=O)O)NC(=O)c1ccccc1` (centres undefined), which outcome [1] is on record?
Its outcome is “inactive”.

What about the outcome [2] of the same compound?
Its outcome is “inactive”.

What about the Potency [3] of the same compound?
Its Potency is “inactive”.

For `Cc1nc2ccccn2c(=O)c1CCN1CCC(C(=O)c2ccc(F)cc2)CC1`, which outcome [1] is on record?
Its outcome is “inactive”.

What about the outcome [2] of the same compound?
The outcome was “inactive”.

And the Potency [3]?
The Potency was “inactive”.

For `CN1CCN(C2=Nc3ccccc3Oc3ccc(Cl)cc32)CC1`, which outcome [1] is on record?
Its outcome is “inactive”.

What about the outcome [2] of the same compound?
The outcome was “inactive”.

And the Potency [3]?
The Potency was “inactive”.

For `C[C@@H](O)[C@H]1C(=O)N2C(C(=O)O)=C(SCCN=CN)C[C@H]12`, which outcome [1] is on record?
The outcome was “inactive”.

What about the outcome [2] of the same compound?
The outcome was “inactive”.

And the Potency [3]?
The Potency was “inactive”.

Which outcome [1] does the source give for `CCN(CC)CC(=O)Nc1c(C)cccc1C` here?
The outcome was “inactive”.

And the outcome [2]?
The outcome was “inactive”.

What about the Potency [3] of the same compound?
The Potency was “inactive”.

What does the source list for `CCN(CC)CCNC(=O)c1cc(S(C)(=O)=O)ccc1OC`?
outcome [1]: inactive; outcome [2]: inactive; Potency [3]: inactive

Which results are given for `CC(=O)Oc1cc(C(C)C)c(OCCN(C)C)cc1C`?
outcome [1]: inactive; outcome [2]: inactive; Potency [3]: inactive

Which outcome [1] does the source give for `CN(C)CCOC(=O)COc1ccc(Cl)cc1` here?
The outcome was “inactive”.

And the outcome [2]?
Its outcome is “inactive”.

And the Potency [3]?
The Potency was “inactive”.

For `Cc1scc2c1N(C(=O)CN1CCN(C)CC1)c1ccccc1NC2=O`, which outcome [1] is on record?
Its outcome is “inactive”.

What about the outcome [2] of the same compound?
The outcome was “inactive”.

And the Potency [3]?
Its Potency is “inactive”.

What does the source list for `CCN1CCc2nc(N)oc2CC1`?
outcome [1]: inactive; outcome [2]: inactive; Potency [3]: inactive

For `Cc1ccc(Cl)c(Nc2ccccc2C(=O)O)c1Cl`, which outcome [1] is on record?
Its outcome is “inactive”.

What about the outcome [2] of the same compound?
The outcome was “inactive”.

And the Potency [3]?
The Potency was “inactive”.

With `CN1C(=O)CC[C@H]1c1cccnc1` as the compound, how does the outcome [1] read?
The outcome was “inactive”.

What about the outcome [2] of the same compound?
Its outcome is “inactive”.

And the Potency [3]?
The Potency was “inactive”.

With `CCCCCN(CCCCC)C(=O)C(CCC(=O)O)NC(=O)c1ccc(Cl)c(Cl)c1` (centres undefined) as the compound, how does the outcome [1] read?
Its outcome is “inactive”.

What about the outcome [2] of the same compound?
The outcome was “inactive”.

What about the Potency [3] of the same compound?
Its Potency is “inactive”.

Which results are given for `O=C1NCN(c2ccccc2)C12CCN(CCCC(c1ccc(F)cc1)c1ccc(F)cc1)CC2`?
outcome [1]: inactive; outcome [2]: inactive; Potency [3]: inactive

Which outcome [1] does the source give for `CNCCC(Oc1ccccc1OC)c1ccccc1` (centres undefined) here?
The outcome was “inactive”.

What about the outcome [2] of the same compound?
The outcome was “inactive”.

And the Potency [3]?
The Potency was “inactive”.

Which outcome [1] does the source give for `C[N+](C)(C)CCOC(=O)CCC(=O)OCC[N+](C)(C)C` here?
Its outcome is “inactive”.

And the outcome [2]?
Its outcome is “inactive”.

What about the Potency [3] of the same compound?
The Potency was “inactive”.

Which results are given for `O=C(O)CP(=O)(O)O`?
outcome [1]: inactive; outcome [2]: inactive; Potency [3]: inactive

Which outcome [1] does the source give for `CN=C(NC#N)NCCSCc1nc[nH]c1C` here?
Its outcome is “inactive”.

And the outcome [2]?
The outcome was “inactive”.

What about the Potency [3] of the same compound?
Its Potency is “inactive”.

And the Potency [4]?
Its Potency is “inactive”.

For `CC[N+](C)(C)c1cccc(O)c1`, which outcome [2] is on record?
Its outcome is “inactive”.

Which results are given for `NC(N)=NC(=O)Cc1c(Cl)cccc1Cl`?
outcome [1]: inactive; outcome [2]: inactive; Potency [3]: inactive

With `COC(=O)[C@@H](N)Cc1ccc(O)c(O)c1` as the compound, how does the outcome [2] read?
The outcome was “inactive”.

With `C[C@]12C=CC(=O)C=C1CC[C@H]1[C@@H]3C[C@@H](O)[C@](O)(C(=O)CO)[C@@]3(C)C[C@H](O)[C@@]12F` as the compound, how does the outcome [1] read?
The outcome was “inactive”.

What about the outcome [2] of the same compound?
Its outcome is “inactive”.

What about the Potency [3] of the same compound?
The Potency was “inactive”.

What about the Potency [4] of the same compound?
The Potency was “inactive”.

And the activation [5]?
Its activation is -0.529% (inactive).

With `Nc1ncn([C@@H]2O[C@H](CO)[C@@H](O)[C@H]2O)c(=O)n1` as the compound, how does the outcome [1] read?
Its outcome is “inactive”.

What about the outcome [2] of the same compound?
The outcome was “inactive”.

And the Potency [3]?
The Potency was “inactive”.

And the outcome [6]?
Its outcome is “inactive”.

What about the Potency [7] of the same compound?
Its Potency is 16.8 µM (active).

What about the viability (% of control) [8] of the same compound?
Its viability (% of control) is 6.56%.

What about the viability, percent of control [9] of the same compound?
The viability, percent of control was 22.1%.

What about the Potency [10] of the same compound?
Its Potency is 14.8 µM (active).

And the Potency [4]?
The Potency was 1.37 µM (active) and 1.88 µM (active).

And the Potency [5]?
Its Potency is 6.31 µM (active).

For `Nc1nc(N)c2nc(-c3ccccc3)c(N)nc2n1`, which outcome [1] is on record?
The outcome was “inactive”.

And the outcome [2]?
Its outcome is “inactive”.

And the Potency [4]?
The Potency was 54.5 µM (active) and 33.5 µM (active).

What about the Potency [5] of the same compound?
Its Potency is 20 µM (active).

With `c1cnc(N2CCN(Cc3ccc4c(c3)OCO4)CC2)nc1` as the compound, how does the outcome [2] read?
Its outcome is “inactive”.

With `CC(=O)OC(C)C[N+](C)(C)C` (centres undefined) as the compound, how does the outcome [2] read?
Its outcome is “inactive”.

What does the source list for `COc1cc(Cc2cnc(N)nc2N)cc(OC)c1OC`?
outcome [1]: inactive; Potency [4]: inactive; activation [5]: -2.04% (inactive)

With `OCCN1CCN(CCCN2c3ccccc3C=Cc3ccccc32)CC1` as the compound, how does the outcome [2] read?
Its outcome is “inactive”.

With `COc1ccc(CN(CCN(C)C)c2ccccn2)cc1` as the compound, how does the outcome [2] read?
Its outcome is “inactive”.

What about the Potency [3] of the same compound?
The Potency was “inactive”.

Which outcome [2] does the source give for `c1ccc2c(c1)CCCC2C1=NCCN1` (centres undefined) here?
The outcome was “inactive”.

Which outcome [2] does the source give for `CC(=O)[C@@]1(O)CC[C@H]2[C@@H]3CCC4=CC(=O)CC[C@]4(C)[C@H]3CC[C@@]21C` here?
Its outcome is “inactive”.

For `CC(C)(Oc1ccc(CCNC(=O)c2ccc(Cl)cc2)cc1)C(=O)O`, which outcome [2] is on record?
The outcome was “inactive”.

Which outcome [1] does the source give for `CC(N=C(NC#N)Nc1ccncc1)C(C)(C)C` (centres undefined) here?
The outcome was “inactive”.

What about the outcome [2] of the same compound?
Its outcome is “inactive”.

What about the Potency [3] of the same compound?
Its Potency is “inactive”.

With `NC(=O)N1c2ccccc2C=Cc2ccccc21` as the compound, how does the outcome [1] read?
Its outcome is “inactive”.

What about the outcome [2] of the same compound?
The outcome was “inactive”.

And the Potency [3]?
The Potency was “inactive”.

And the Potency [4]?
Its Potency is “inactive”.

For `CCn1nc(C(=O)O)c(=O)c2cc3c(cc21)OCO3`, which outcome [1] is on record?
Its outcome is “inactive”.

What about the Potency [3] of the same compound?
Its Potency is “inactive”.

With `CC(C)NNC(=O)c1ccncc1` as the compound, how does the outcome [1] read?
Its outcome is “inactive”.

What about the outcome [2] of the same compound?
Its outcome is “inactive”.

And the Potency [3]?
The Potency was “inactive”.

Which results are given for `O=c1[nH]c(=O)n([C@H]2C[C@H](O)[C@@H](CO)O2)cc1Br`?
outcome [1]: inactive; outcome [2]: inactive; Potency [3]: inactive; Potency [4]: inactive; activation [5]: 3.27% (inactive)
